Test [1] in a line: resazurin metabolic signal in HepG2 cells – cell-based, resazurin fluorescence, 24 h, PK04 Diversity Set, profiling panel (AID 1172). The following applies: HepG2 viability, higher = more signal.
The nature of test [2]: budding yeast growth changes without added modifier – OD600, strain BY4716, 24 h, basal condition, primary screen (AID 1173). The following applies: S. cerevisiae BY4716 growth, OD600, 24 h; higher = more signal, called active from +8 up or from −8 down.
The nature of test [3]: viability profiling in MM1S myeloma cells – cell-based, resazurin fluorescence, basal, 24 h, PK04 Diversity Set, profiling panel (AID 1174).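 Also: MM1S multiple myeloma cell line.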 The following applies: higher = more signal, called active from +8 up or from −8 down. In general terms: The colour change of resazurin is a common sign of viable cells or microbes.
For test [4], the target named is Dihydroorotate dehydrogenase (quinone), mitochondrial (Plasmodium falciparum (isolate 3D7)) (UniProt Q08210). Description: inhibition of P. falciparum DHODH – biochemical, C-terminal His tag, absorbance 600 nm, primary screen (AID 1175).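 Also: recombinant parasite enzyme with a five histidine tag at its C terminus.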 The following applies: PfDHODH enzyme, DCIP absorbance 600 nm; higher = more signal, called active from +8 up or from −8 down.
Test [5] can be described thus: inhibition of PAO1 biofilm formation – strain PAO1, LB-PBS medium, absorbance 600 nm, primary screen (AID 1176). The following applies: P. aeruginosa PAO1 growth/biofilm, A600, 12 h; higher = more signal.
The nature of test [6]: growth modulation of vineyard yeast isolate – strain RM11-1a, OD600, basal, 24 h, primary screen (AID 1177).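 Also: cultures grown under basal conditions with no added stressor.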 The following applies: S. cerevisiae RM11-1a growth, OD600, 24 h; higher = more signal, called active from +8 up or from −8 down.
A short description of test [7]: growth of efflux-deficient E. coli DRC39 – strain DRC39, OD650, 24 h, E. coli filamentation inducers, primary screen (AID 1178).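 Also: growth measured as culture turbidity by optical density at 650 nm.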 As to conditions: E. coli DRC39 acrAB, higher = more signal, called active from +8 up or from −8 down.
The nature of test [8]: growth of efflux-deficient E. coli DRC39 – strain DRC39, OD650, 48 h, E. coli filamentation inducers, primary screen (AID 1179).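 Also: screen aims at cell division blockers that make cells filament.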 The following applies: E. coli DRC39 delta-acrAB growth, higher = more signal, called active from +8 up or from −8 down.
Test [9] is described as follows: viability profiling in RPMI8226 myeloma cells – cell-based, resazurin fluorescence, basal, 24 h, PK04 Diversity Set, profiling panel (AID 1180).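 Also: RPMI8826 multiple myeloma cell line at 5000 cells per well.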 The following applies: higher = more signal.
Test [10] addresses E3 ubiquitin-protein ligase XIAP (Homo sapiens) (UniProt P98170). Description: small molecules binding XIAP protein – biophysical, small-molecule microarray, fluorescence 635 nm, primary screen (AID 1181).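 Also: score merges 667 nm emission and signal to noise over triplicate slides.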 The following applies: higher = more signal.
Test [11] relates to XIP peptide (Xip251-270) binding. Description: XIP fragment 251-270 binding compounds – biochemical, small-molecule microarray, fluorescence 635/667 nm, 0.1 µg/mL protein, primary screen (AID 1182). As to conditions: fluorescent protein binding, 635 nm, higher = more signal, called active from +8 up or from −8 down.
Another test concerns XIP peptide (Xip251-270). Description: compounds binding XIP fragment 251-270 – biochemical, small-molecule microarray, fluorescence 635/667 nm, 0.5 µg/mL protein, primary screen (AID 1183). The following applies: fluorescence 635 nm, higher = more signal.
Test [12] can be described thus: blood-stage malaria parasite viability loss – strain 3D7, DAPI fluorescence, 100 nL, primary screen (AID 1184).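 Also: parasites grown inside human red blood cells in medium with human serum.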 The following applies: P. falciparum 3D7 growth, 3 d, higher = more signal.
In test [13] the target is Homeobox protein Hox-A13 (Mus musculus) (UniProt Q62424). Description: disruptors of Hoxa13 oligonucleotide interaction – biochemical, fluorescence polarization, labeled oligonucleotide, primary screen (AID 1185). As to conditions: Hoxa13:DNA binding, 15 min, higher = more signal, called active from +8 up or from −8 down. For orientation: Fluorescence polarisation rises when a labelled molecule tumbles more slowly, as on binding a larger partner.

Test [14] is described as follows: blockers of DNA damage checkpoint Chk1 activation – imaging, HeLa, hydroxyurea, phospho-Chk1 antibody, percent positive cells, primary screen (AID 1186). As to conditions: hydroxyurea-induced phospho-Chk1 immunofluorescence imaging, higher = more signal.
Test [15] in a line: blockers of DNA damage checkpoint Chk1 activation – imaging, HeLa, hydroxyurea, phospho-Chk1 nuclear intensity, primary screen (AID 1187). The following applies: hydroxyurea-induced phospho-Chk1 immunofluorescence imaging, higher = more signal.

The source made the active and inactive calls. Unless noted, no rule for the calls is given here.

Sequence of Homeobox protein Hox-A13 (Mus musculus) (Q62424 whole entry, looked up): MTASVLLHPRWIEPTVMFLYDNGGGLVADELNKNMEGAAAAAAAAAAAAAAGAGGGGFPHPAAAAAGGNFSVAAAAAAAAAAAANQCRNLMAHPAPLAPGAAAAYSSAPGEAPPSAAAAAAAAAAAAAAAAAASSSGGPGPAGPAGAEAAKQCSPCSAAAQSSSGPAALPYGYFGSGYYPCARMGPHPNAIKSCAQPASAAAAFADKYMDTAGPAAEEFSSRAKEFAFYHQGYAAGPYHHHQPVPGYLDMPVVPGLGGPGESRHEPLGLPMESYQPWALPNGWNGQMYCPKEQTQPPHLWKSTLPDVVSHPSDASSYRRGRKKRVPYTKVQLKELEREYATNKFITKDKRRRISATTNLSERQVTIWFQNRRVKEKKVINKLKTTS
Sequence of Dihydroorotate dehydrogenase (quinone), mitochondrial (Plasmodium falciparum (isolate 3D7)) (Q08210 whole entry, looked up): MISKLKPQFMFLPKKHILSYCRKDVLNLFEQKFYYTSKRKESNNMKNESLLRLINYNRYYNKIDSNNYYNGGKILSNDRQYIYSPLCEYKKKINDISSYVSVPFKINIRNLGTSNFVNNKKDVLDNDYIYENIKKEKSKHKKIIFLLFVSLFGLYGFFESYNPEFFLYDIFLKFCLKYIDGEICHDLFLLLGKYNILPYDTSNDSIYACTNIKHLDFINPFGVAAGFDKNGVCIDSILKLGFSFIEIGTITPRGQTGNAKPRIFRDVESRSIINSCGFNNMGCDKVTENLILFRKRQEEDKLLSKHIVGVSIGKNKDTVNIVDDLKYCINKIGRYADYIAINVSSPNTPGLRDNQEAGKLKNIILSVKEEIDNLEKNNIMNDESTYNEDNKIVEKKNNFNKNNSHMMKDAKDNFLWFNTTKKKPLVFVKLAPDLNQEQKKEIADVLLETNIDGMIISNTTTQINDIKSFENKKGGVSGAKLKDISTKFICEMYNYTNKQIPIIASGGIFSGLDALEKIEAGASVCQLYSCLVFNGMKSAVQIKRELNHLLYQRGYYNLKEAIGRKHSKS
Sequence of E3 ubiquitin-protein ligase XIAP (Homo sapiens) (P98170 whole entry, looked up, the tested form may be a part): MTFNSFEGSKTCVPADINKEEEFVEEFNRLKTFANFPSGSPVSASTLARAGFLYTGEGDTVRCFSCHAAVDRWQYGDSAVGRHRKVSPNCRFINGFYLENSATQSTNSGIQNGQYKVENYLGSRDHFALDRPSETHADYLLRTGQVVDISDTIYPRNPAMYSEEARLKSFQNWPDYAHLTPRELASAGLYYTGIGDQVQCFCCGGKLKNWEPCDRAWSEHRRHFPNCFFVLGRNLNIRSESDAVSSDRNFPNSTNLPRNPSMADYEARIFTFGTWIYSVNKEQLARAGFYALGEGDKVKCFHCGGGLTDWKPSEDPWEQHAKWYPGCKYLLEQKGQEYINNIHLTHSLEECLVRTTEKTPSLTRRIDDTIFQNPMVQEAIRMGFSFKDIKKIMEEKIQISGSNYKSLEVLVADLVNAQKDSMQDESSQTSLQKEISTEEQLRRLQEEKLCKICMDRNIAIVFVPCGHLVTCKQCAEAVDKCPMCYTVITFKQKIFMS

Regarding `COC(=O)[C@@]1(Cc2ccc(OC)cc2)[C@H]2c3cc(C(=O)N(C)C)n(CCc4c[nH]c5ccc(O)cc45)c3C[C@H]2CN1C(=O)c1ccccc1`, the z-score in test [1] was -0.855; in [2], 1.29 (inactive); in [3] it was -1.64 (inactive); in test [5] it was 0.15 (inactive); in test [6] it was 0.599 (inactive); in test [7] it was -0.135 (inactive). Also, the z-score was 0.301 (inactive) in test [8]; -2.36 in [9]; -1.73 in test [12]; -1.44 (inactive) in test [13]; 0.453 (inactive) in [14]; -0.541 (inactive) in test [15]. For the same compound, the composite z-score in test [4] is -0.568 (inactive); in test [10], 0.201; in [11], 0.545 (inactive); in the test with XIP peptide (Xip251-270), 0.657.
Consider `C=C1C2CC3C(=C4C(CO[C@@H]4[C@H]4CCCN4S(=O)(=O)c4ccccc4[N+](=O)[O-])C4C(=O)N(C)C(=O)C34)CC2C(=O)N1C` (stereo partly drawn), for which the z-score in test [1] was -0.398; in [2] it was -1.05 (inactive); in test [3], -0.316 (inactive); in test [5], 0.413 (inactive); in [6], -0.302 (inactive); in test [7] it was -0.579 (inactive). Also, the z-score in [8] is -0.219 (inactive); in test [9] it was -0.864; in test [12], 0.769; in test [13] it was -7.2 (inactive); in test [14] it was -0.0718 (inactive); in test [15], 0.645 (inactive). The composite z-score in [4] was -0.911 (inactive); in test [10] it was -0.102; in [11], 0.253 (inactive); in the test on XIP peptide (Xip251-270) it was 0.849.
For the compound `C=CC1c2cc(O)c(OC)cc2CCN1Cc1sc2ccccc2c1Cl` (stereo not drawn), the z-score in test [1] is -0.62; in [2], -18.3 (active); in [3], -0.467 (inactive); in test [5], -0.227 (inactive); in test [6], -3.6 (inactive); in test [7], 0.243 (inactive). Further, the z-score is -0.404 (inactive) in [8]; -0.802 in test [9]; -0.614 in test [12]; -2.71 (inactive) in test [13]; 0.326 (inactive) in [14]; -0.0459 (inactive) in test [15]. Also, the composite z-score was -1.04 (inactive) in test [4], 0.265 in test [10], 0.51 (inactive) in [11] and 0.618 in the test on XIP peptide (Xip251-270).
For the compound `CN(C)CCCCNC(=O)[C@H]1C[C@H]2C(=O)N3CCC[C@H]3C(=O)N2[C@H]1c1ccc(O)cc1`, the z-score was 0.769 in test [1]; -0.659 (inactive) in test [2]; 0.949 (inactive) in [3]; 1.99 (inactive) in [5]; -0.35 (inactive) in [6]; -0.476 (inactive) in test [7]. Also, the z-score in test [8] is -0.565 (inactive); in test [9] it was -0.536; in [12] it was -1.25; in [13], -0.12 (inactive); in [14] it was 0.331 (inactive); in [15], 0.513 (inactive). The composite z-score is -0.884 (inactive) in [4], -0.192 in [10], -0.301 (inactive) in [11] and 0.538 in the test on XIP peptide (Xip251-270).
`O=C1O[C@@H](c2ccccc2)[C@@H](c2ccccc2)N2[C@@H](c3ccc(O)cc3)[C@]3(C(=O)Nc4ccc(C#CCCO)cc43)[C@@H](C(=O)NC[C@H](O)c3ccccc3)[C@H]12`: the z-score in [1] was 1.29; in [2], -0.169 (inactive); in test [3] it was 0.214 (inactive); in test [5] it was -0.192 (inactive); in test [6] it was 0.376 (inactive); in test [7] it was 0.6 (inactive). In addition, the z-score in test [8] is 0.242 (inactive); in test [9], 1.33; in test [12], -0.656; in test [13], -5 (inactive); in test [14], -0.101 (inactive); in test [15], -0.46 (inactive). For the same compound, the composite z-score in [4] is 0.129 (inactive); in test [10] it was 0.363; in test [11] it was 0.437 (inactive); in the test with XIP peptide (Xip251-270), 0.478.
With `C[C@]1(C(=O)NC2CC2)c2ccccc2C(=O)N(Cc2ccc(OC(F)(F)F)cc2)[C@H]1c1ccc(CO)cc1`, the z-score is -0.268 in [1]; -0.708 (inactive) in [2]; 0.191 (inactive) in test [3]; -0.109 (inactive) in test [5]; -0.474 (inactive) in test [6]; 0.0997 (inactive) in test [7]. Also, the z-score in test [8] is 0.054 (inactive); in test [9], -0.254; in [12], 0.516; in test [13], -3.59 (inactive); in test [14], -0.0307 (inactive); in [15], -0.521 (inactive). The composite z-score is 0.0758 (inactive) in test [4], -0.225 in test [10], 0.282 (inactive) in [11] and -0.923 with XIP peptide (Xip251-270).
For the compound `CCCCC(CC)C(O)C1C=CC2C(=O)N(c3ccccc3)C(=O)C2N1Nc1ccc([N+](=O)[O-])cc1` (stereo not drawn), the z-score in test [1] was -0.383; in test [2], -0.148 (inactive); in test [3] it was -0.201 (inactive); in test [5], 0.837 (inactive); in test [6] it was -0.066 (inactive); in test [7], -0.948 (inactive). In addition, the z-score in test [8] is -0.979 (inactive); in test [9] it was -0.759; in test [12], 0.0352; in [13] it was -3.6 (inactive); in [14], 0.332 (inactive); in test [15] it was -0.383 (inactive). Further, the composite z-score in test [4] is 0.41 (inactive); in test [10], -0.02; in [11], 0.389 (inactive); in the test with XIP peptide (Xip251-270), 0.624.
Turning to `NC(=O)N1C(=O)C2C(C1=O)C1C=C(c3ccc(CO)cc3)C2C(C2CC2)N1Cc1sc2ccccc2c1Cl` (stereo not drawn), the z-score in [1] is -0.131; in [2], -2.55 (inactive); in test [3] it was -1.06 (inactive); in test [5] it was -0.836 (inactive); in test [6], -0.484 (inactive); in test [7], 0.927 (inactive). Besides, the z-score is 0.112 (inactive) in test [8]; -1.23 in test [9]; -2.1 in test [12]; -2.31 (inactive) in [13]; -0.0244 (inactive) in test [14]; -0.0866 (inactive) in test [15]. In addition, the composite z-score was -2.67 (inactive) in test [4], -0.117 in [10], 0.703 (inactive) in test [11] and 0.726 in the test on XIP peptide (Xip251-270).

Source of the values: PubChem BioAssay.
